# High-throughput results: PubChem, several laboratories
# TWEAK-Fn14 inh: blocks TWEAK-Fn14 interaction in a reporter cell assay. TWEAK-stimulated Fn14 reporter cells, luciferase luminescence, 8 h. inhibition, % at 10 µM. hit rate 2% among 360,000. AID 1159606; in the data active = inhibition above about 50%
# EBV LMP1 NFkB: reduces LMP1-driven NF-kappaB luciferase signal. inhibition, % at 12.5 µM. LMP1-induced NF-kappaB luciferase reporter cells, luminescence. AID 504558. hit rate 0.69% among 350,000; in the data active = inhibition above about 41%
# EWS-Fli inh: EWS/Fli transcriptional activity inhibition; A673 NR0B1-luciferase reporter, viability-normalised; inhibition, % at 12.6 µM; hit rate 0.67% among 350,000;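 active = mean inhibition of at least 50% after viability correction, with every replicate also passing that limit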;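 note: firefly luciferase signal divided by Alamar Blue viability fluorescence both relative to DMSO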
# TROY NFkB inh: inhibitors of TROY-dependent NF-kB signaling | hit rate 0.98% among 360,000 | AID 1347056 | Q293 LMP1-TROYcd NF-kB luciferase reporter, 4 h | inhibition, % at 10 µM;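 active = compounds whose plate-normalised and pattern-corrected inhibition of the luciferase reporter signal at the single screening dose is 50% or more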
# LGR2 inh: inhibitors of bursicon-induced Drosophila LGR2 receptor cAMP signaling | inhibition, % at 9.99 µM | HEK293 LGR2, CRE-luciferase, bursicon-stimulated, 4 h | AID 720647 | hit rate 0.35% among 380,000;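 active = drop in luminescence signal, shown as inhibition above about 50% in the replicate tests, limit read from the data, passing the limit was not always enough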;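 note: agonist challenge used bursicon conditioned medium at about half maximal strength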
# Hits are given with their value; n = inactive; u = inconclusive; x = no result shown. Shown are actives, neighbours in structure and some others; about 2.6% of the full set was active somewhere.
SMILES,TWEAK-Fn14 inh,EBV LMP1 NFkB,EWS-Fli inh,TROY NFkB inh,LGR2 inh
O=C(NCc1cccnc1)c1c[nH]c2cc3c(cc2c1=O)OCCO3,70,n,x,n,x
Cc1cccc(-c2ccc([C@H]3[C@@H](CO)N4C(=O)CN(C(=O)c5cccnc5)C[C@@H]34)cc2)c1,x,x,n,x,n
O=C(NC(=S)Nc1ccc(S(=O)(=O)NC2CCCCC2)cc1)c1cccs1,53,n,n,n,n
CCCN(C)C[C@H]1OCCCC[C@@H](C)Oc2ccc(NC(=O)CCCN(C)C)cc2C(=O)N([C@H](C)CO)C[C@H]1C,x,x,n,x,n
Cc1ccc(-n2c(O)c(/C=N/Nc3ccc(S(=O)(=O)N4CCOCC4)cc3[N+](=O)[O-])c3ccccc3c2=O)c(C)c1,82,n,n,n,n
COc1ccc(NC(=O)Nc2ccc3c(c2)C(=O)N([C@H](C)CO)C[C@H](C)[C@@H](CN(C)S(=O)(=O)c2ccc(F)cc2)OCCCC[C@H](C)O3)cc1,x,x,n,x,n
COc1ccc2c3c([nH]c2c1)[C@H](CO)N(C(=O)C1CCCCC1)CC31CCN(C(=O)NC(C)C)CC1,x,x,n,x,n
Cc1cccc(/C(N)=N/OC(=O)c2ccc(Cl)cc2Cl)c1,79,n,n,63,u
Cc1ncoc1C(=O)Nc1ccc2c(c1)OCCO2,73,n,x,n,x
O=C(C[C@@H]1C=C[C@H](NC(=O)Nc2cc(F)ccc2F)[C@H](CO)O1)NCc1ccc2c(c1)OCO2,x,x,x,x,n
C[C@H]1CN([C@@H](C)CO)S(=O)(=O)c2ccc(-c3cncnc3)cc2O[C@H]1CN(C)C(=O)C1CC1,x,x,n,x,n
NNC(=O)COc1ccc(F)cc1,n,n,n,n,n
CCCNC(=O)[C@@H]1[C@@H](CO)[C@@H]2Cn3c(ccc(-c4ccccc4)c3=O)[C@H]1N2C(=O)Nc1ccccc1,x,x,n,x,n
CNC[C@@H]1Oc2cc(C#Cc3ccncc3)ccc2S(=O)(=O)N([C@H](C)CO)C[C@@H]1C,x,x,n,x,n
COc1ccc(C(C(=O)NC2CCCC2)N(C(=O)c2snc(C(N)=O)c2N)c2ccccc2OC)cc1OC (stereo not drawn),53,n,n,n,n
O=C(NN=Cc1c(O)ccc2ccccc12)c1ccc2c(c1)OCO2,n,74,n,n,n
COc1ccc(-c2ccc3c(c2)[C@@H]2[C@@H](CCN2S(=O)(=O)c2ccccc2C)[C@H](CO)N3C)cc1,x,x,n,x,n
Cc1ccc2c(c1)Cc1nc3ccccc3nc1-2,70.3,n,n,n,n
COCC(C)n1c(C)cc(C(=O)COC(=O)CNC(=O)c2ccccc2)c1C (stereo not drawn),n,n,n,n,n
O=C(NCC1CCCCC1)[C@@H]1[C@@H](CO)[C@@H]2Cn3c(ccc(C4=CCCC4)c3=O)[C@H]1N2,x,x,n,x,n
COc1cccc(-c2cnc3c(c2)C(=O)N([C@H](C)CO)C[C@H](C)[C@H](CN(C)C(C)=O)O3)c1,x,x,n,x,n
CO[C@@H]1CN(C)C(=O)c2cc(NC(=O)C3CC3)ccc2OC[C@@H](C)N(CC2CC2)C[C@H]1C,x,x,n,x,n
COc1cc(NC(=O)c2cccs2)c(C(=O)OCC(=O)c2cc(C)n(-c3ccccc3)c2C)cc1OC,n,59,x,n,60
O=C(Nc1ccc2c(c1)OCCO2)C(c1ccnc2ccccc12)N1CCN(c2ccc(C(F)(F)F)cn2)CC1 (stereo not drawn),89,x,n,69,n
COc1ccc(S(=O)(=O)N(C)C[C@@H]2Oc3c(NC(=O)C4CCCCC4)cccc3C(=O)N([C@H](C)CO)C[C@@H]2C)cc1,x,x,n,x,n
SMILES,TWEAK-Fn14 inh,EBV LMP1 NFkB,EWS-Fli inh,TROY NFkB inh,LGR2 inh
O=C(CSc1nc2ccccc2s1)N/N=C/c1ccccc1C(=O)O,89,n,n,82,n
CCCN1[C@@H]2c3ccc(-c4cccnc4)c(=O)n3C[C@@H]2[C@@H](CO)[C@@H]1C(=O)NC1CCC1,x,x,n,x,n
O=C(NCc1ccncn1)[C@@H]1[C@@H](CO)[C@@H]2Cn3c(ccc(-c4cccc(F)c4)c3=O)[C@@H]2N1CC1CC1,x,x,n,x,n
COc1ccccc1-n1cnc2cc(NCc3ccccn3)ccc21,52,n,x,56,x
Cc1cccc(/C(N)=N/OC(=O)c2cccc3ccccc23)c1,n,n,x,n,n
O=C(CC(c1ccc(F)cc1)c1ccco1)N1CCOCC1 (stereo not drawn),n,61,x,n,n
COc1ccc(Nc2nc3ccc(C)cc3cc2C#N)c(OC)c1,85,n,n,n,x
COc1ccc(CN(C)C[C@H]2OCCCC[C@H](C)Oc3ccc(NC(=O)Nc4ccc(C(F)(F)F)cc4)cc3C(=O)N([C@H](C)CO)C[C@@H]2C)cc1,x,x,71,x,n
Cc1ccc2oc(/N=C(\N)NC(=O)C3CC3)nc2c1,64,n,n,n,x
CCNC(=O)C[C@H]1CC[C@H]2[C@@H](COC[C@H](O)CN2Cc2ccc(Cl)c(Cl)c2)O1,x,x,n,x,n
c1ccc(-c2cnc(-c3ccccc3)nc2)cc1,67,n,x,n,56
COc1ccc(-c2coc3c(C(=O)Nc4cccc(C(C)=O)c4)cccc23)c(C)c1,n,x,n,n,n
